Assay [1] in a line: NCI Yeast Anticancer Drug Screen. Data for the rad50 strain (AID 155).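 Also: 0% = growth of vehicle-only cultures of the same strain.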 The settings on record: S. cerevisiae rad50 strain growth inhibition, active compounds read high. In a few lines: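 Compounds were tested on a yeast strain with an engineered DNA damage repair alteration; the reported value is growth inhibition normalised to vehicle treatment.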
A short description of assay [2]: NCI Yeast Anticancer Drug Screen. Data for the mec2-1 strain (AID 157). The settings on record: S. cerevisiae mec2-1 strain, active compounds read high. In a few lines:
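Each compound was tested on mec2-1 yeast, a strain altered in DNA damage repair or cell cycle control. Growth inhibition is reported relative to vehicle.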

Assay [3] in a line: NCI Yeast Anticancer Drug Screen. Data for the sgs1 mgt1 strain (AID 161).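 Also: 0% = growth of cultures given vehicle only.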 Conditions: S. cerevisiae sgs1 mgt1 strain, active compounds read high. In a few lines: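 Test agents were incubated with a DNA-repair-mutant yeast strain. Growth was then read and compared against vehicle-treated controls.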
The nature of assay [4]: NCI Yeast Anticancer Drug Screen. Data for the cln2 rad14 strain (AID 165).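 Also: 0% = growth equal to vehicle treated cultures.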 The settings on record: S. cerevisiae cln2 rad14 strain, active compounds read high. In a few lines: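 Test compounds were added to cln2 rad14 yeast cultures; inhibition of growth was then determined by comparison with vehicle treatment.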
Assay [5] in a line: NCI Yeast Anticancer Drug Screen. Data for the bub3 strain (AID 167). Conditions: S. cerevisiae bub3 mutant strain, active compounds read high. In a few lines:
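Growth of a checkpoint-deficient yeast mutant is measured after compound exposure. Values represent inhibition relative to vehicle.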

A short description of assay [6]: NCI Yeast Anticancer Drug Screen. Data for the mlh1 rad18 strain (AID 175). Conditions: S. cerevisiae mlh1 rad18 strain growth inhibition, active compounds read high. In outline:
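Inhibition values reflect reduced growth of mutant yeast versus vehicle-treated controls following compound exposure; the mutations affect DNA damage repair.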

Where [7] appears, read: at 5.0 µM (retest, dose inferred, filed as 0.5).
Where [8] appears, read: at 50.0 µM (retest, dose inferred, filed as 5.0).

This is part of a sample that, as a whole, favours compounds with a hit. Of some 79,000 tested, about 15% had one in any assay. Unmarked numbers belong to inactive results. Active and inactive are the calls of the source. Rule as the data show it: active = growth inhibition above about 70%; inactive = the rest.

Results on ten compounds are retold here after PubChem BioAssay (NCI).

Consider `CC(C)c1ccccc1OP(=S)(S)Oc1ccccc1C(C)C`, for which the growth inhibition was 4% in assay [1] (setting [7]); 38% in assay [1] (setting [8]); 82.8% (active) in assay [1] (at 50.0 µM); 5% in assay [2] (setting [7]); 24% in assay [2] (setting [8]); 2.75% in assay [2] (at 50.0 µM). Moreover, the growth inhibition in assay [3] (setting [7]) was 1%; in assay [3] (setting [8]), 45%; in assay [3] (at 50.0 µM), 72.8% (active); in assay [4] (setting [7]), 4%; in assay [4] (setting [8]) it was 54%; in assay [4] (at 50.0 µM) it was 87.3% (active). Besides, the growth inhibition in assay [5] (setting [7]) is 0%; in assay [5] (setting [8]) it was 54%; in assay [5] (at 50.0 µM) it was 37%; in assay [6] (setting [7]), 0%; in assay [6] (setting [8]), 68%; in assay [6] (at 50.0 µM) it was 79% (active).
As for `CC(C)=CCC/C(C)=C/CC/C(C)=C/Cc1c(O)c2ccccc2oc1=O`, the growth inhibition is 16% in assay [1] (setting [7]); 94% (active) in assay [1] (setting [8]); 89% (active) in assay [1] (at 50.0 µM); 5% in assay [2] (setting [7]); 97% (active) in assay [2] (setting [8]); 91.5% (active) in assay [2] (at 50.0 µM). The growth inhibition is 7% in assay [3] (setting [7]); 95% (active) in assay [3] (setting [8]); 89.7% (active) in assay [3] (at 50.0 µM); 29% in assay [4] (setting [7]); 96% (active) in assay [4] (setting [8]); 89.2% (active) in assay [4] (at 50.0 µM). In addition, the growth inhibition is -11% in assay [5] (setting [7]); 95% (active) in assay [5] (setting [8]); 88.3% (active) in assay [5] (at 50.0 µM); -21% in assay [6] (setting [7]); 98% (active) in assay [6] (setting [8]); 89.2% (active) in assay [6] (at 50.0 µM).
On to `CC(=O)OCC1(N2CCCC2)CCCCC1`, for which the growth inhibition in assay [1] (setting [7]) was -3%; in assay [1] (setting [8]) it was 2%; in assay [1] (at 50.0 µM), 5.05%; in assay [2] (setting [7]) it was 2%; in assay [2] (setting [8]) it was -3%; in assay [2] (at 50.0 µM) it was 5.35%. In addition, the growth inhibition in assay [3] (setting [7]) was -3%; in assay [3] (setting [8]), 16%; in assay [3] (at 50.0 µM) it was 43.4%; in assay [4] (setting [7]) it was -5%; in assay [4] (setting [8]) it was -17%; in assay [4] (at 50.0 µM) it was 0.45%. The growth inhibition is -10% in assay [5] (setting [7]); -10% in assay [5] (setting [8]); 23.6% in assay [5] (at 50.0 µM); -16% in assay [6] (setting [7]); -6% in assay [6] (setting [8]); -16.6% in assay [6] (at 50.0 µM).
As to `CC[C@@H]1C(=O)OC[C@@H]1Cc1cncn1C`, the growth inhibition in assay [1] (setting [7]) was -3%; in assay [1] (setting [8]), -8%; in assay [1] (at 50.0 µM), -4.1%; in assay [2] (setting [7]) it was 18%; in assay [2] (setting [8]), -4%; in assay [2] (at 50.0 µM), -35.8%. Moreover, the growth inhibition is 7% in assay [3] (setting [7]); -18% in assay [3] (setting [8]); -20.9% in assay [3] (at 50.0 µM); -27% in assay [4] (setting [7]); -90% in assay [4] (setting [8]); 26% in assay [4] (at 50.0 µM). Further, the growth inhibition is -11% in assay [5] (setting [7]); -4% in assay [5] (setting [8]); -19.1% in assay [5] (at 50.0 µM); -7% in assay [6] (setting [7]); -1% in assay [6] (setting [8]); -9.2% in assay [6] (at 50.0 µM).
On to `Cc1cc([N+](=O)[O-])c2ccccc2[n+]1[O-]`, for which the growth inhibition was 99% (active) in assay [1] (setting [7]); 99% (active) in assay [1] (setting [8]); 99.1% (active) in assay [1] (at 50.0 µM); 100% (active) in assay [2] (setting [7]); 100% (active) in assay [2] (setting [8]); 99.5% (active) in assay [2] (at 50.0 µM). Also, the growth inhibition in assay [3] (setting [7]) was 99% (active); in assay [3] (setting [8]), 99% (active); in assay [3] (at 50.0 µM) it was 48.6%; in assay [4] (setting [7]), 100% (active); in assay [4] (setting [8]), 100% (active); in assay [4] (at 50.0 µM) it was 58.4%. The growth inhibition was 99% (active) in assay [5] (setting [7]); 99% (active) in assay [5] (setting [8]); 99.2% (active) in assay [5] (at 50.0 µM); 100% (active) in assay [6] (setting [7]); 100% (active) in assay [6] (setting [8]); 49.8% in assay [6] (at 50.0 µM).
In the case of `O=C1C(C(Nc2ccccc2)c2ccccc2)=C([O-])c2ccccc21.O=C1C(C(Nc2ccccc2)c2ccccc2)=C([O-])c2ccccc21.[Co+2]` (stereo not given), the growth inhibition in assay [1] (setting [7]) is 66%; in assay [1] (setting [8]) it was 61%; in assay [1] (at 50.0 µM), 73.7% (active); in assay [2] (setting [7]), 42%; in assay [2] (setting [8]), 62%; in assay [2] (at 50.0 µM), 55.6%. In addition, the growth inhibition in assay [3] (setting [7]) is 42%; in assay [3] (setting [8]), 51%; in assay [3] (at 50.0 µM), 73% (active); in assay [4] (setting [7]), 41%; in assay [4] (setting [8]) it was 40%; in assay [4] (at 50.0 µM) it was 35%. Moreover, the growth inhibition in assay [5] (setting [7]) is 56%; in assay [5] (setting [8]), 54%; in assay [5] (at 50.0 µM), 77.4% (active); in assay [6] (setting [7]) it was 45%; in assay [6] (setting [8]) it was 64%; in assay [6] (at 50.0 µM), 65.5%.
For `O=S(=O)(F)c1cc(Cl)c(O)cc1Cl`, the growth inhibition in assay [1] (setting [7]) was -143%; in assay [1] (setting [8]) it was 16%; in assay [1] (at 50.0 µM), 78.3% (active); in assay [2] (setting [7]) it was -45%; in assay [2] (setting [8]), 48%; in assay [2] (at 50.0 µM), 57.8%. The growth inhibition in assay [3] (setting [7]) is -61%; in assay [3] (setting [8]) it was 60%; in assay [3] (at 50.0 µM), 79.6% (active); in assay [4] (setting [7]) it was -41%; in assay [4] (setting [8]) it was 47%; in assay [4] (at 50.0 µM) it was 51.5%. In addition, the growth inhibition in assay [5] (setting [7]) is -57%; in assay [5] (setting [8]) it was 39%; in assay [5] (at 50.0 µM), 78.2% (active); in assay [6] (setting [7]), -114%; in assay [6] (setting [8]), 45%; in assay [6] (at 50.0 µM), 83.2% (active).
For `COC12C(COC(N)=O)C3=C(C(=O)C(C)=C(NC(C)C)C3=O)N1CC1NC12` (stereo not given), the growth inhibition in assay [1] (setting [7]) was 5%; in assay [1] (setting [8]), 59%; in assay [1] (at 50.0 µM), 47.6%; in assay [2] (setting [7]), 10%; in assay [2] (setting [8]) it was 72% (active); in assay [2] (at 50.0 µM), 47.9%. In addition, the growth inhibition in assay [3] (setting [7]) was 13%; in assay [3] (setting [8]), 61%; in assay [3] (at 50.0 µM) it was 48%; in assay [4] (setting [7]) it was 2%; in assay [4] (setting [8]), 76% (active); in assay [4] (at 50.0 µM) it was 52%. The growth inhibition in assay [5] (setting [7]) was 1%; in assay [5] (setting [8]), 35%; in assay [5] (at 50.0 µM), 30.4%; in assay [6] (setting [7]), 31%; in assay [6] (setting [8]), 92% (active); in assay [6] (at 50.0 µM), 78.6% (active).
On to `O=[N+]([O-])O.c1ccc([As+](c2ccccc2)(c2ccccc2)c2ccccc2)cc1`, for which the growth inhibition was 26% in assay [1] (setting [7]); 96% (active) in assay [1] (setting [8]); 97% (active) in assay [1] (at 50.0 µM); 43% in assay [2] (setting [7]); 99% (active) in assay [2] (setting [8]); 97.9% (active) in assay [2] (at 50.0 µM). Moreover, the growth inhibition in assay [3] (setting [7]) was 21%; in assay [3] (setting [8]), 98% (active); in assay [3] (at 50.0 µM), 97% (active); in assay [4] (setting [7]), 7%; in assay [4] (setting [8]), 92% (active); in assay [4] (at 50.0 µM) it was 97.6% (active). Also, the growth inhibition is 16% in assay [5] (setting [7]); 97% (active) in assay [5] (setting [8]); 97% (active) in assay [5] (at 50.0 µM); 24% in assay [6] (setting [7]); 96% (active) in assay [6] (setting [8]); 95.8% (active) in assay [6] (at 50.0 µM).
In the case of `CC1(C)N=C(N)N=C(N)N1c1ccc(OCC(=O)Nc2cccc(S(=O)(=O)F)c2)c(Cl)c1`, the growth inhibition was 4% in assay [1] (setting [7]); 38% in assay [1] (setting [8]); 70.5% (active) in assay [1] (at 50.0 µM); -20% in assay [2] (setting [7]); 97% (active) in assay [2] (setting [8]); 95.6% (active) in assay [2] (at 50.0 µM). Moreover, the growth inhibition was -3% in assay [3] (setting [7]); 63% in assay [3] (setting [8]); 64.1% in assay [3] (at 50.0 µM); -2% in assay [4] (setting [7]); -5% in assay [4] (setting [8]); -25.9% in assay [4] (at 50.0 µM). Further, the growth inhibition in assay [5] (setting [7]) is -6%; in assay [5] (setting [8]), 32%; in assay [5] (at 50.0 µM), -1.45%; in assay [6] (setting [7]), 12%; in assay [6] (setting [8]) it was 65%; in assay [6] (at 50.0 µM) it was 45%.
